About 83,000 compounds went through this panel and 20% of them were active in at least one assay; those are over-represented in the sample as a whole.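 Single-dose data. Exposure time 48 hours. Values below 10 considered active.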 Active and inactive are the calls of the source.
How the values were obtained:
Experiment in all cases: NCI-60 one-dose screen, 48 h (100 = growth as untreated, 0 = no growth, -100 = all killed)
Details in all cases: 10 µM unless noted
[1] = tested on: DU-145 prostate
[2] = tested on: K-562 leukemia
[3] = tested on: MALME-3M melanoma
[4] = tested on: MDA-MB-231 breast
[5] = tested on: RXF 393 renal
[6] = tested on: SF-268 CNS
[7] = tested on: SF-295 CNS
[8] = tested on: SF-539 CNS
[9] = tested on: UACC-257 melanoma
[10] = tested on: M14 melanoma

Measured: growth

O=C(Nc1cccc(NC(=O)C2CCCCC2)c1)c1ccccn1
inactive: [1] 103% | [2] 85.2% | [3] 91% | [4] 104% | [5] 125% | [6] 95.7% | [7] 97.9% | [8] 98.1% | [9] 108% | [10] 91.7%

O=C(CSc1nc2ccc([N+](=O)[O-])cc2[nH]1)Nc1cccc([N+](=O)[O-])c1
inactive: [1] 67% | [2] 36.5% | [3] 30.5% | [4] 73.7% | [5] 60.5% | [6] 64.6% | [7] 43.8% | [8] 66.6% | [9] 42.7% | [10] 57.1%

CCOC(=O)c1c(NC(=O)CSc2n[nH]c3nc4ccccc4n23)sc(CC)c1C
inactive: [1] 112% | [2] 117% | [3] 138% | [4] 90.3% | [5] 96.1% | [6] 108% | [7] 91% | [8] 111% | [9] 113% | [10] 116%

O=C(CSc1nnc2sc(Nc3cccc(Cl)c3)nn12)c1ccc(F)cc1
inactive: [1] 104% | [2] 90.6% | [3] 116% | [4] 79.7% | [5] 102% | [6] 101% | [7] 97.2% | [8] 102% | [9] 102% | [10] 96%

Nc1n[nH]c2ccc([C@@H]3Nc4cc5[nH]ncc5cc4[C@H]4C5CCC(C5)[C@@H]34)cc12 (stereo not given in full)
active: [5] -2.95% | [8] -11.3% | [10] -3.7%
inactive: [1] 21.2% | [2] 10.6% | [3] 46.9% | [4] 12.7% | [6] 45.4% | [7] 11.8% | [9] 67.4%

CCN1C(=O)N(CC)C2C1NN=c1s/c(=C3\C(=O)N(CCc4ccccc4)c4ccccc43)c(=O)n12 (stereo not given)
active: [1] 5.49% | [2] 7.99% | [4] 2.5% | [5] -5.91% | [7] 9.5% | [8] -37.4%
inactive: [3] 33.3% | [6] 47% | [9] 53.2% | [10] 13.6%

Cc1nn(-c2ccccc2)c(/N=C/N(C)C)c1/C=C/C(=O)c1ccc(Cl)cc1
inactive: [1] 122% | [2] 59.6% | [3] 90.1% | [4] 77.2% | [5] 97.8% | [6] 118% | [7] 106% | [8] 101% | [9] 119% | [10] 94.7%

N=c1sc(Cc2cc(Cl)ccc2Cl)cn1CC(=O)c1ccccc1
inactive: [1] 68.7% | [2] 17% | [3] 44.6% | [4] 54.9% | [5] 77.1% | [6] 58.9% | [7] 57.3% | [8] 64.1% | [9] 60.3% | [10] 21.1%

O=C(N/N=C/c1ccc(O)cc1O)c1ccc(Nc2ccnc(C(F)(F)F)c2)cc1
inactive: [1] 53.5% | [2] 74.9% | [3] 46.6% | [4] 46.1% | [5] 95.3% | [6] 41.1% | [7] 47.8% | [8] 27.6% | [9] 44.6% | [10] 36.1%

N/C(=N\c1nc2ccccc2s1)NC(=NC1CCCCC1)NC1CCCCC1
active: [2] 3.16% | [3] -70% | [5] -46.9% | [7] -34.9% | [8] -44.7% | [9] -52.6% | [10] -55.8%
inactive: [1] 14.3% | [4] 21.1% | [6] 60%

CC/C=C1/C(=O)C=C[C@@H]1C/C=C\CCCC(=O)OC
inactive: [1] 77.1% | [3] 56.3% | [4] 28.7% | [5] 103% | [6] 79.7% | [7] 88.7% | [8] 108% | [9] 73.1% | [10] 50.5%
active: [2] 4.34%

CC[C@H](Nc1nc(N)nc(C)c1C#N)c1nc2cccc(NCCCCCC(=O)NO)c2c(=O)n1-c1ccccc1
active: [5] -6.92%
inactive: [1] 69.5% | [2] 77.1% | [3] 52.6% | [4] 61.8% | [6] 55.7% | [7] 22.9% | [8] 45.9% | [9] 54.4% | [10] 71.3%

C#CCOc1cccc(-c2ncc3cc(NC(=O)CCl)ccc3n2)c1
active: [1] -73.1% | [2] 2.16% | [3] -69% | [4] -10.3% | [5] -86.3% | [6] -41.8% | [8] -25.9% | [10] -45.9%
inactive: [7] 69.4% | [9] 62%

CCCC(O)Cn1ncc(C(=O)OCC)c1NC(=O)NCc1cccc(F)c1 (stereo not given)
inactive: [1] 99.4% | [2] 68.6% | [3] 97.6% | [4] 103% | [5] 120% | [6] 98.4% | [7] 93.3% | [8] 94.8% | [9] 85.2% | [10] 80.5%

Cc1ccc(N=Nc2c(N)nn(-c3ccccc3)c2N)cc1
active: [2] 7.43% | [5] -0.509% | [10] -2.8%
inactive: [1] 27.8% | [3] 39.3% | [4] 54.4% | [6] 54.5% | [7] 13.8% | [8] 11.4% | [9] 63.4%

N#C/C(=C\c1ccc(Cl)cc1Cl)C(=O)Nc1ncc(Cc2ccc(Cl)c(Cl)c2)s1
inactive: [1] 99.3% | [2] 25.5% | [3] 93% | [4] 97.1% | [5] 113% | [6] 84% | [7] 89.9% | [8] 85.6% | [9] 93.2% | [10] 53.8%

CS(=O)(=O)Nc1cc(-c2ccc3ncnc(Nc4ccc5c(cnn5Cc5cccnc5)c4)c3c2)cnc1Cl
inactive: [1] 63.4% | [2] 57.7% | [4] 47.6% | [5] 44.4% | [6] 27.9% | [7] 81.8% | [8] 41.4% | [9] 64.5% | [10] 41%
active: [3] 5.01%

COC(=O)c1nc(-c2ccccc2)oc1S(=O)(=O)N1CCC(C(N)=O)CC1
inactive: [1] 55.1% | [2] 14.8% | [3] 46.1% | [4] 76% | [5] 47.4% | [6] 85.9% | [7] 107% | [8] 63.2% | [9] 69.2% | [10] 48.1%

CCOC(=O)c1c(NC(=O)c2ccc(OC)cc2)sc2c(CN(C)C)c(O)ccc12
active: [3] -57.5% | [9] -58% | [10] -69.4%
inactive: [1] 84.3% | [2] 24.1% | [4] 79.1% | [5] 53.6% | [6] 98% | [7] 82.3% | [8] 68.8%

COc1cc2c(c(OC)c1OC)C(=O)CC(c1cccc(NC(=O)c3ccccc3Br)c1)O2 (stereo not given)
inactive: [1] 97.1% | [2] 70.2% | [3] 105% | [4] 98.6% | [5] 99.4% | [6] 90.5% | [7] 92.5% | [8] 96.5% | [9] 90.1% | [10] 97.8%

CO[C@H](C(=O)[C@@H](O)[C@@H](C)O)[C@@H]1Cc2cc3cc(O[C@H]4C[C@@H](O[C@H]5C[C@@H](O)[C@H](O)C(C)O5)[C@H](O)C(C)O4)c(C)c(O)c3c(O)c2C(=O)[C@H]1O[C@H]1C[C@@H](O[C@H]2C[C@@H](O[C@H]3C[C@@H](OC)[C@H](O)C(C)O3)[C@@H](O)C(C)O2)C(O)(O)C(C)O1 (stereo not given in full)
active: [3] -36.8% | [4] 5.02% | [5] -57.9% | [8] -0.417% | [9] -20.5%
inactive: [1] 19.5% | [2] 12.1% | [6] 26.3% | [7] 12.4% | [10] 11.1%

COc1ccc(C2CC(c3ccc4c(c3)OCO4)=Nc3c(N)ncnc3N2)cc1 (stereo not given)
inactive: [1] 141% | [2] 99.6% | [3] 106% | [4] 90.1% | [5] 84.3% | [6] 93.3% | [7] 168% | [8] 110% | [9] 107% | [10] 105%

Cc1cc(C)cc(Nc2ccc([N+](=O)[O-])c(NCCN3CCOCC3)n2)c1
inactive: [3] 60.5% | [4] 31.2% | [5] 58.4% | [6] 25.1% | [7] 15.7% | [9] 76.1%
active: [1] -1.87% | [2] 7.21% | [8] -11.3% | [10] 1.99%

O=C(Cn1nnc2ccccc21)Nc1ccc(-c2nc3ccccc3s2)cc1
inactive: [1] 74% | [2] 55.2% | [3] 96.9% | [4] 94.7% | [5] 99.9% | [6] 92.4% | [7] 84.7% | [8] 71.2% | [9] 94.5% | [10] 90.6%

O=c1[nH]c(-c2ccc(Cl)cc2)cn1-c1ccc(-n2cc(-c3ccc(Cl)cc3)[nH]c2=O)cc1
inactive: [1] 108% | [2] 113% | [3] 97.9% | [4] 94.7% | [5] 113% | [6] 109% | [7] 101% | [8] 104% | [9] 101% | [10] 99.2%

CCCCCCCCn1ccc2cc(NC(=O)Cn3cc(CN4CCC(C)CC4)nn3)ccc21
inactive: [1] 42.3% | [5] 24.8% | [6] 32.8% | [8] 11.5%
active: [2] -25.6% | [3] -70.5% | [4] 9.71% | [7] -74.3% | [9] -35.8% | [10] -65.2%

Reference: PubChem BioAssay (NCI)
